# Test results as given in ChEMBL document CHEMBL3988442, “University of Dundee, Small-Polar-MMV Screening Library” (2021).
# About 960 (1.5%) of roughly 66,000 compounds showed an effect of 50% or more. The sample holds strong results, similar compounds and a random draw of the others, so the mix is not that of the screen.
# System: Trypanosoma brucei
# Test: Trypanosoma brucei 72 hour study
# Assay type: functional, organism-based
# Design: scale not given: in the data most compounds retested in dose-response had high values
compound,measurement,setting,value
CC(C)CC(=O)NCCn1nc(C2CCNC2)c2cccnc21.Cl (stereo not drawn),Percent Effect,"30.3 µM, […]",2.604%
CC(=O)N1N=C(c2ccco2)OC1C(=O)N(CC(C)C)CC(C)C (stereo not drawn),Percent Effect,"30.3 µM, […]",65.41%
same,Percent Effect,"10 mM, 10 mM as filed; unlikely as a test dose",-14.31%
CC(=O)N1N=C(c2ccco2)OC1C(=O)NCC(C)C (stereo not drawn),Percent Effect,"30.3 µM, […]",15.99%
same,Percent Effect,"10 mM, 10 mM as filed; unlikely as a test dose",-43.02%
CC(=O)N1N=C(c2ccco2)OC1C(=O)N(C)CCc1ccccc1 (stereo not drawn),Percent Effect,"30.3 µM, […]",-0.7394%
same,Percent Effect,"10 mM, 10 mM as filed; unlikely as a test dose",-39.66%
CCCc1nc(N2CCCN(c3ccncc3)CC2)c2cnn(C)c2n1,Percent Effect,"30 µM, 30.03 µM",59.27%
CCCc1nc(N2CCN(Cc3ccccn3)CC2)c2cnn(C)c2n1,Percent Effect,"30 µM, 30.03 µM",36.81%
CCCc1nc(N2CCCN(c3ncccn3)CC2)c2cnn(C)c2n1,Percent Effect,"30 µM, 30.03 µM",-12.92%
CC(=O)N1CCC(n2nccc2-c2cnc(N)nc2)CC1,Percent Effect,"30.3 µM, […]",-9.866%
Cn1ncc2c(N[C@H]3CCCC[C@@H]3O)nc(C(C)(C)C)nc21,Percent Effect,"30.3 µM, […]",-1.471%
Cn1ncc2c(NC3CCCN(C(=O)C4CC4)C3)nc(C(C)(C)C)nc21 (stereo not drawn),Percent Effect,"30 µM, 30.03 µM",43.28%
Cn1ncc2c(N[C@H]3CC[C@@H](N)CC3)nc(C(C)(C)C)nc21,Percent Effect,"30.3 µM, […]",99.86%
Cc1cccc(C(=O)N2C[C@@H]3CCN(c4cccnc4)C[C@@H]3C2)c1.O=C(O)C(F)(F)F,Percent Effect,"30 µM, 30.03 µM",1.381%
COCCN1C(=O)CC[C@@H]2[C@H]1CCN2Cc1cccc(C#N)c1.O=C(O)C(F)(F)F,Percent Effect,"30.3 µM, […]",-247.8%
CCCN(Cc1ccccc1O)S(=O)(=O)N(C)CC,Percent Effect,"30 µM, 30.03 µM",-50.11%
CCC(C)S(=O)(=O)N(Cc1ccco1)Cc1ccccc1O (stereo not drawn),Percent Effect,"30 µM, 30.03 µM",-17.24%
CCCN(Cc1ccccc1O)S(=O)(=O)C(C)CC (stereo not drawn),Percent Effect,"30 µM, 30.03 µM",101.6%
Cl.Nc1ccc(-c2cnc(C3CCCN3)cn2)cn1 (stereo not drawn),Percent Effect,"30.3 µM, […]",19.85%
Cc1ccc(N2CCc3sc(C(=O)N4CCOCC4)cc32)nn1,Percent Effect,"30.3 µM, […]",-27.02%
Cc1ccc(N2CCc3sc(C(=O)NCCN4CCCC4)cc32)nn1,Percent Effect,"30.3 µM, […]",54.03%
O=C(NCCN1CCCC1)c1cc2c(s1)CCN2c1ncccn1,Percent Effect,"30.3 µM, […]",35.85%
Cc1cc(C(=O)N2CC[C@H]3[C@H](C[C@@H](CN4CCCC4)N3C)C2)c(C)o1.O=C(O)C(F)(F)F.O=C(O)C(F)(F)F,Percent Effect,"30.3 µM, […]",-13.25%
Cl.O=C(NCCn1nc(C2CCNC2)c2cccnc21)C1CCC1 (stereo not drawn),Percent Effect,"30.3 µM, […]",-2.901%
Cc1cc(C)c2c(N3CCN(C(=O)N(C)C)CC3)ncnc2n1,Percent Effect,"30 µM, 30.03 µM",-10.57%
O=C(c1cccc(Cl)c1)C1CCCN(c2nnc(C3CCC3)o2)C1 (stereo not drawn),Percent Effect,"30 µM, 30.03 µM",75.84%
Cc1nnc(N2CCCC(C(=O)c3cccc(Cl)c3)C2)o1 (stereo not drawn),Percent Effect,"30 µM, 30.03 µM",-2.386%
O=C(c1cccnc1)C1CCCN(c2nnc(C3CC3)o2)C1 (stereo not drawn),Percent Effect,"30 µM, 30.03 µM",-35.25%
NCCn1cc(C(=O)N2CCCCCC2c2ccco2)nn1 (stereo not drawn),Percent Effect,"30 µM, 30.03 µM",-18.67%
Oc1cc(C2CCCN(Cc3cccs3)C2)nc(-c2ccccn2)n1 (stereo not drawn),Percent Effect,"30.3 µM, […]",100.2%
Oc1cc(C2CCCCN2Cc2cccs2)nc(-c2ccncc2)n1 (stereo not drawn),Percent Effect,"30.3 µM, […]",-2.917%
Cn1ncc2ccc(C3CCCN(Cc4cccs4)C3)nc21 (stereo not drawn),Percent Effect,"30.3 µM, […]",11.55%
Oc1cc(C2CCCCN2Cc2ccsc2)nc(-c2ccncc2)n1 (stereo not drawn),Percent Effect,"30.3 µM, […]",-12.11%
Oc1cc(C2CCCCN2Cc2cccs2)nc(-c2ccccn2)n1 (stereo not drawn),Percent Effect,"30.3 µM, […]",99.61%
Oc1cc(-c2nccs2)nc(C2CCN(Cc3cccs3)CC2)n1,Percent Effect,"30.3 µM, […]",-16.93%
O=C(CCn1cc(Cl)cn1)Nc1ccc2c(c1)OCCO2,Percent Effect,"30 µM, 30.03 µM",-17.81%
CN(C)c1ccc(C(=O)N2CCCN(C3CCCCC3)CC2)cn1,Percent Effect,"30.3 µM, […]",-15.89%
Cc1ccc(Cc2cnc(C3CCNCC3)cn2)cc1.Cl,Percent Effect,"30.3 µM, […]",-22.29%
O=S(=O)(NCC(c1ccsc1)N1CCCCCC1)c1cccs1 (stereo not drawn),Percent Effect,"30 µM, 30.03 µM",-20.18%
Oc1nc(N2CCOCC2)nc2c1CCN(Cc1ccccc1)CC2,Percent Effect,"30.3 µM, […]",-21.1%
Oc1nc(N2CCOCC2)nc2c1CCN(Cc1cccc(F)c1)CC2,Percent Effect,"30.3 µM, […]",-14.28%
Oc1nc(N2CCOCC2)nc2c1CCN(Cc1ccc(F)cc1)CC2,Percent Effect,"30.3 µM, […]",100.3%
CC(C)c1nc(CCN(C)c2nccc(N3CCCC(O)C3)n2)no1 (stereo not drawn),Percent Effect,"30.3 µM, […]",3.693%
Cc1oncc1C(=O)N1CC[C@H]2[C@H]1CCN2S(C)(=O)=O,Percent Effect,"30.3 µM, […]",97.42%
Cc1cc(C(=O)N2CC[C@H]3[C@H]2CCN3S(C)(=O)=O)c(C)o1,Percent Effect,"30.3 µM, […]",-71.76%
Cc1oncc1C(=O)N1CC[C@H]2[C@@H]1CCC(=O)N2CC1CC1,Percent Effect,"30.3 µM, […]",-43.42%
Cc1cccc(CN2CCC3(CC2)CC(c2cccnc2)C(=O)N3C)n1.O=C(O)C(F)(F)F.O=C(O)C(F)(F)F (stereo not drawn),Percent Effect,"30.3 µM, […]",-33.95%
